According to ChEMBL document CHEMBL3988442, “University of Dundee, Small-Polar-MMV Screening Library” (2021):

target: AMP-activated protein kinase, AMPK (Homo sapiens) (UniProt P54646+O43741+P54619+Q9UGJ0+Q9Y478+Q13131+Q9UGI9); assay: AMP-dependent Kinase enzyme assay. An in vitro enzyme assay that detects ADP turnover that is directly proportional to AMPK activity. This uses naive AMPK that is activated during the assay with MK-8722; format: functional; set-up: scale not given: direction of the effect not stated beside the values; settings: 30 µM

In order of rising Percent Effect:
1. CN(C)C(C(=O)N1CCN(CCn2cccc2)CC1)c1cccc(F)c1 (stereo not given)  -11.9%
2. O=C1NCCN(C(=O)CN2CCOC2=O)C1c1cccc(F)c1 (stereo not given)  -8.21%
3. Cc1ccc(-c2nnn(CCN3C(=O)CCC3=O)n2)cc1  -8.21%
4. CCc1nnc(NC(=O)c2c3c(nn2C2CCS(=O)(=O)C2)CCC3)s1 (stereo not given)  -8.02%
5. O=C1CCC(=O)N1CCn1nnc(-c2cccc(Cl)c2)n1  -7.61%
6. CC(C)c1nc(CSc2nnc(-c3cccs3)n2CC(N)=O)no1  -6.28%
7. Cc1nnsc1CN1CC[C@@](O)(C2CCC2)[C@H](C)C1  -5.82%
8. Cc1ccccc1Oc1ncccc1CNC(=O)Cn1cccnc1=O  -5.58%
9. Cc1nccn1CCN(C)C(=O)c1cn(-c2ccccc2)nn1  -5.19%
10. COCc1c(Br)cccc1NC(=O)N(C)CCO  -5.13%
11. Cn1nc(C(=O)NCCc2ccc(OC3CCCC3)cc2)ccc1=O  -4.35%
12. CN(Cc1ccoc1)C(=O)C1CCN(C(=O)C2CCCC2)CC1  -3.16%
13. c1ccc(CCN2CCN(C3CCOC4(CCOCC4)C3)CC2)nc1 (stereo not given)  -2.83%
14. CC(C)[C@@H]1CN(C(=O)C2(c3ccccc3)CC2)C[C@H]1C(=O)O  -2.56%
15. CCNC(=O)CN1CCc2c(Br)ccc(F)c2C1  -1.06%
16. CC(CO)NS(=O)(=O)c1cccc(C(C)C)c1 (stereo not given)  -0.593%
17. O=S(=O)(NCc1ccnc(-n2ccnc2)c1)c1cncc(Cl)c1  0.0234%
18. CC(=O)Nc1ccc(Oc2cc(C)nc(C3CCNCC3)c2)cc1  0.11%
19. CCc1nc(CN(C)C(=O)CSC)no1  1.82%
20. CC(C)CNC(=O)Nc1cccc(OCC#N)c1  2%
21. COCCN(C)C[C@@H]1CN(c2nc(C)cc(C)n2)C[C@@H]1CO  2.16%
22. Cc1ccc(CNC(CCO)C2CCCCC2)nc1 (stereo not given)  2.17%
23. O=C(c1nnn(-c2ccc(Cl)cc2)n1)N(CCO)Cc1ccccc1  3.07%
24. O=C(c1ccc(Cl)s1)N1CCCn2nc(CN3CC[C@H](F)C3)cc2C1  3.24%
25. CN(Cc1cn(C2CCNCC2)nn1)CC1CCCO1 (stereo not given)  3.31%
26. CCCc1n[nH]c(=O)n1Cc1ccc(OC)cc1  3.68%
27. Cc1c(CN2CCc3[nH]cnc3C2C(=O)O)[nH]c2ccc(F)cc12 (stereo not given)  3.73%
28. CN(CC(=O)NCCc1ccccn1)C(=O)c1cccs1  4.43%
29. O=C(Nc1ccc(F)cc1F)NC1(CO)CCOCC1  4.61%
30. O=C(c1coc(-c2ccccc2)n1)N1CCCC1  5.08%
31. COc1ccc2c(c1)CCCN(C(=O)NCC1CCCO1)C2 (stereo not given)  5.17%
32. COc1ccc(CN(C)Cc2c(C)noc2C)c(Cl)c1OC  6%
33. NC(=O)CCC1CCCN(Cc2cnc(N3CCCCC3)nc2)C1 (stereo not given)  7.08%
34. CN(C)CCNC(=O)CCC1CCN(C(=O)c2ccc(O)cn2)CC1  7.4%
35. CS(=O)(=O)NC(=O)c1ccn(-c2ccccc2Cl)n1  9.09%
36. CC(C)[C@H]1CN(Cc2ccccn2)C[C@@H]1NC(=O)CCS(C)(=O)=O  9.37%
37. CN1CC2(CCN(C(=O)CCCOCc3ccccc3)C2)OC1=O (stereo not given)  9.85%
38. Cc1cc(C(F)(F)F)nc(CNC(=O)CCn2cccn2)n1  12.2%
39. CC(C)(N)C(=O)N1CCCC(C(=O)c2ccc(C(C)(C)C)cc2)C1 (stereo not given)  17.9%
40. O=C(C1CC1)N1CCCC(C2=Nc3ccccc3S(=O)(=O)N2)C1 (stereo not given)  24.4%
